Laboratory results published in PubChem BioAssay AID624116 (National Center for Advancing Translational Sciences (NCATS), 2012).
Inconclusive results are not listed. Values without a mark were called inactive. Active and inactive are the calls of the source. Calls come from the whole dose curve; as a rule, active = well fitted activation curve with a large enough effect; inconclusive = small, poorly fitted or top-dose-only effect; inactive = no such curve, though single readings can be large or run the other way.
Potency is the fitted concentration of half-maximal effect.

Assay: qHTS Assay for Rab9 Promoter Activators: Hit Validation Using Renilla Luciferase Read-Out for Rab9; for activation, negative = inhibition: % of control where 0% means no effect
Conditions: Huh7 Rab9 promoter Renilla luciferase reporter, 24 h; series mostly up to 76.9 µM; activation, negative = inhibition: at the top concentration
Method in brief: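 Huh7 cells stably carrying promoter-luciferase reporter, exposed to compound for 24 h at 37 deg C. Luminescence read 10 min after adding luciferase detection reagent at room temperature.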
For `COc1ccc(NC(=S)NNC(=O)c2cccs2)cc1`, the “activation, negative = inhibition” value was -63%. With `O=C(CCCn1c(=O)oc2ccccc21)N1CCN(c2ccccn2)CC1` the “activation, negative = inhibition” value was -4.46%. For `O=C(CSc1ncccn1)Nc1cccc2ccccc12`, the “activation, negative = inhibition” value was 16.7%. In the case of `COc1ccc(C)cc1N(C(=O)CNC(=O)c1ccco1)C(C(=O)NC1CCCC1)c1cccnc1` (configuration not stated), the “activation, negative = inhibition” value was 14.4%. In the case of `O=C(NCCc1ccccc1)c1cc2ncc(Br)cn2n1`, the “activation, negative = inhibition” value was 1.2%. With `O=C(CCN1C(=O)c2ccccc2C1=O)Nc1ccc(-c2nc3ccccc3s2)cc1` the “activation, negative = inhibition” value was -38%. For `COc1ccc2oc(=O)c(C(=O)NC(C)c3ccccc3)cc2c1` (configuration not stated), the “activation, negative = inhibition” value was 6.37%. For `COc1cccc(C2Nc3ccccc3NC3=C2C(=O)CC(C)(C)C3)c1` (configuration not stated), the “activation, negative = inhibition” value was -7.96%. In the case of `O=C(CCc1cccc(Cl)c1)NC1CCCN(Cc2ccccc2F)C1` (configuration not stated), the “activation, negative = inhibition” value was 7.82%. With `Cc1ccc2nc(Nc3ccc(Cl)cc3)c3nncn3c2c1` the “activation, negative = inhibition” value was -9.4%. In the case of `CCCCn1c(CCNC(=O)c2cccs2)nc2ccccc21`, the “activation, negative = inhibition” value was -4.02%. In the case of `CCCCCCC(=O)Nc1ccc(C(=O)N/N=C/c2cccnc2)cc1`, the “activation, negative = inhibition” value was 4.77%. In the case of `CC1CCCN(C(=S)Nc2ccc(Nc3ccccc3)cc2)C1` (configuration not stated), the “activation, negative = inhibition” value was -6.42%. With `CCOC(=O)c1ccc(NC(=O)Oc2cc(C)c(Cl)cc2C(C)C)cc1` the “activation, negative = inhibition” value was -0.506%. With `O=C(CCCN1C(=O)C(c2ccccc2)Oc2cccnc21)Nc1ccccc1Cl` (configuration not stated) the “activation, negative = inhibition” value was 4.77%. With `CCN(C(=O)COC(=O)c1ccc(C=O)cc1)c1c(N)n(Cc2ccccc2)c(=O)[nH]c1=O` the “activation, negative = inhibition” value was 2.17%. With `Cc1ccc(CNC(=O)Nc2ccc(C)cc2)cc1` the “activation, negative = inhibition” value was -8.38%. In the case of `COc1ccc([N+](=O)[O-])cc1COc1ccc2c(-c3ccccc3)cc(=O)oc2c1`, the Potency was 3.28 µM (active). For `CC1=C(C(=O)OC2CCCC(C)C2)C(c2ccccc2)NC(=O)N1` (configuration not stated), the “activation, negative = inhibition” value was -36.9%. In the case of `COc1ccc(NC(=O)CN(C)C(=O)c2ccc(=O)[nH]c2)cc1`, the “activation, negative = inhibition” value was 4.55%. For `O=C(NCCc1c[nH]c2ccccc12)C(=O)NCC(c1ccco1)N1CCN(c2ccccc2F)CC1` (configuration not stated), the “activation, negative = inhibition” value was -2.24%. With `Cc1nn(CCCC(=O)NCc2ccc(F)cc2)c(C)c1[N+](=O)[O-]` the “activation, negative = inhibition” value was -6.9%. In the case of `NC(=O)COC(=O)c1ccc2noc(-c3ccccc3)c2c1`, the “activation, negative = inhibition” value was -0.713%. With `Cc1ccc(C(=O)Nc2ccc(N3CCN(C)CC3)nc2)cc1` the “activation, negative = inhibition” value was -4.41%. For `COCCNC(=O)CN1C(=O)NC(c2ccccc2)(c2ccccc2)C1=O`, the “activation, negative = inhibition” value was -2%. For `O=C(CN1C(=O)COc2ccc(Cl)cc21)NCC1CCCO1` (configuration not stated), the “activation, negative = inhibition” value was 9.31%. With `NC(=O)C1(NC(=O)[C@@H]2CC3(CC(c4cccc(NC(=O)[C@@H]5CCC(=O)N5)c4)=NO3)CN2C(=O)c2ccccc2)CC1` (some centres not stated) the “activation, negative = inhibition” value was -2.9%. For `Cc1ccc(C(=O)NC2CCN(CC(=O)Nc3c(C)cc(C)cc3C)CC2)cc1`, the “activation, negative = inhibition” value was -10.1%. In the case of `CCCCc1cc(=O)oc2cc(OCC(=O)N3CCOCC3)ccc12`, the “activation, negative = inhibition” value was 5.89%. In the case of `CC(C)C1(CCNC(=O)c2cccs2)CCOC(C)(C)C1` (configuration not stated), the “activation, negative = inhibition” value was 6.93%. For `COc1ccc(-n2c(N)c(C(=O)NCc3ccco3)sc2=S)cc1`, the “activation, negative = inhibition” value was 1.79%. For `CCN(CC(=O)N(CC(C)C)c1c(N)n(CC(C)C)c(=O)[nH]c1=O)Cc1nc2ccccc2c(=O)[nH]1`, the “activation, negative = inhibition” value was -1.5%. With `N#C/C(=N\Nc1ccc(Cl)cc1)C(=N)N1CCCCC1` the “activation, negative = inhibition” value was -66.8%. With `Cc1nc(-c2ccccn2)sc1C(=O)Nc1ccc(F)cc1F` the “activation, negative = inhibition” value was -4.26%. In the case of `O=C(O)C1=CC[C@@H](c2ccc(Cl)cc2)N(S(=O)(=O)c2ccc(Cl)cc2)[C@H]1c1ccccc1`, the Potency was 14.6 µM (active). With `CC(Sc1nnc(C(F)(F)F)n1C)C(=O)Nc1ccc(S(N)(=O)=O)cc1` (configuration not stated) the “activation, negative = inhibition” value was -0.0442%. In the case of `CCc1cc(C(=O)Nc2ccccc2)cs1`, the “activation, negative = inhibition” value was -35.2%.
